Source: PubChem
Lmaj promast = Leishmania major promastigote growth inhibition, primary screen; Leishmania major promastigotes, resazurin fluorescence viability; inhibition, % at 10 µM; actives 9% (n = 200,000); AID 1063, 2008; in the data active = inhibition above about 50%;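 also: promastigotes grown with compound for 44 hours at 28 °C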
ROMK primary = ROMK potassium channel modulators, primary screen, cell-based, thallium flux, MLSMR library; ATP-sensitive inward rectifier potassium channel 1 (Homo sapiens), P48048; Tet-inducible ROMK, thallium flux fluorescence; actives lie on both sides; B-score at 10 µM; actives 2% (n = 130,000); AID 1918, 2009;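 active = signal ratio slope over the read window, or its plate-corrected B-score, at least 3 SD from the plate mean, either direction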;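 also: B-score of the F/F0 ratio slope over 7 to 12 s after thallium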
WT yeast gro inh = growth inhibition of WT strain, primary screen, mitochondrial fusion inhibitor project, WT and mutant strains, chemical genetic | actives 2.1% (n = 190,000) | mitochondrial fusion phenotypic screen | inhibition, % at 10 µM; in the data active = inhibition above about 58%; tested in S. cerevisiae
KCC2 mod = KCC2 cotransporter modulators, thallium flux, primary screen, cell-based, HEK293 KCC2, FluoZin-2 fluorescence, MLSMR; Solute carrier family 12 member 5 (Homo sapiens), Q9H2X9; KCC2 cells, thallium flux FluoZin-2 fluorescence; B-score of Tl+ flux slope (higher = more flux/activation; lower = inhibition) at 10 µM; actives 2.2% (n = 190,000); AID 1456, 2008;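 active = thallium flux slope and its plate-corrected score both differing from the plate sample mean at a set confidence after two filtering rounds, in either direction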;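 also: slope of fluorescence scaled to starting intensity during 10 to 20 s after thallium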
Target sequence (Q9H2X9 whole entry, looked up): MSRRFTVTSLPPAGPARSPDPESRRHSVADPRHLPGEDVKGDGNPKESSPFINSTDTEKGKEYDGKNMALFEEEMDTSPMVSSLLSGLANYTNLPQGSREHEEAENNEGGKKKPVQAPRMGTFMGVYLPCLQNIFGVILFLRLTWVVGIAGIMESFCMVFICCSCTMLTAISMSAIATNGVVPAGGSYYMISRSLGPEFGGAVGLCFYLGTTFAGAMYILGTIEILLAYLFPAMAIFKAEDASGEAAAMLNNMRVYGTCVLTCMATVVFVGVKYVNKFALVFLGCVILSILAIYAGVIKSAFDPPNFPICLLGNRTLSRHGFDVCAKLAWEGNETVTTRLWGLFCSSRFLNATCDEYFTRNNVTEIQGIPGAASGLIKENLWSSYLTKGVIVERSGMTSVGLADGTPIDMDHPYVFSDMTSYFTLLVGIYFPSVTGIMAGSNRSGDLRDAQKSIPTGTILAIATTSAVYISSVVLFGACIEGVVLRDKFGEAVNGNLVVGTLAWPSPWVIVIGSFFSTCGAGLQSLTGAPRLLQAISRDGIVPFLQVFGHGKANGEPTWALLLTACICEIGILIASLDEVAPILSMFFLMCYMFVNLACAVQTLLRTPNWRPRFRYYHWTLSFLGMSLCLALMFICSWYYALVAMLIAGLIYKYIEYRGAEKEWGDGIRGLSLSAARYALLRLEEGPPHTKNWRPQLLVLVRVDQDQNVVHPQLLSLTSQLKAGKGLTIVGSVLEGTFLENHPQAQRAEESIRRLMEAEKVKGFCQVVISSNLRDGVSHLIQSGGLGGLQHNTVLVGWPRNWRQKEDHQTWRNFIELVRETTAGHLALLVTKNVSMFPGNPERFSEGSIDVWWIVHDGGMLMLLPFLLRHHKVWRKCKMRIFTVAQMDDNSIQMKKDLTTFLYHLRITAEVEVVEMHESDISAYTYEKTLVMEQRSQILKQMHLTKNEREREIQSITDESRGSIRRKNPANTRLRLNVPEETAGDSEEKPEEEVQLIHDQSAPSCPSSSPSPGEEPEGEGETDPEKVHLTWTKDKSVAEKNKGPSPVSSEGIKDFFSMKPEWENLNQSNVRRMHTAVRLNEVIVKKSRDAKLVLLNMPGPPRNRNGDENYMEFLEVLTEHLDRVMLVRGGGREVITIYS
INS promoter inh = inhibitors of insulin promoter-driven GFP, primary screen, imaging, TRM-6 cells (human fetal islet line), eGFP reporter, cell count; actives 0.9% (n = 130,000); reporter expression induced with tamoxifen; inhibition, % at 2 µM; AID 1273, 2008;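 active = inhibition above the mean plus 3 SD, with well images judged a real hit on visual review, cut at about 60% in these data, passing the limit was not always enough; inconclusive = inhibition over the cutoff but images rejected on review; inactive = inhibition not above the cutoff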
Insulin prom up = insulin promoter activators in MIN6 cells, imaging, high-content screening, mouse beta cells. MIN6 insulin promoter-GFP reporter; stronger effect = higher value. z-score at 5 µM. actives 0.3% (n = 190,000);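 active = z-score above 3 at 5 µM with at least 500 cells counted in the well; inconclusive = wells under 500 cells, flagged as cytotoxic or low count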
KCC2 secondary = KCC2 modulators in sodium-free buffer, confirmation, cell-based, HEK293 KCC2, thallium flux, secondary assay | shares compounds with KCC2 mod | FluoZin2 fluorescence; stronger effect = higher value | normalised thallium flux (F/F0 slope) at 10 µM | actives 15% (n = 3,700);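 active = thallium flux slope above the same plate's solvent-only control mean plus 3 SD; inconclusive = the two replicate wells disagree; inactive = no significant difference from solvent-only control wells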
KCC2 bumet counter = thallium flux persisting under bumetanide in KCC2 cells, confirmation, counter-screen for KCC2 modulator project, cell-based, HEK293 KCC2, FluoZin2, secondary assay 3. shares compounds with KCC2 mod. HEK293-KCC2 + bumetanide/ouabain; stronger effect = higher value. normalized thallium flux at 10 µM. actives 49% (n = 3,700). AID 1714, 2009;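 active = thallium entry rate above the same plate's blocked-transporter control wells by more than 3 SD; inconclusive = the two repeat wells disagree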;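 also: raw slope of fluorescence over initial fluorescence between 10 and 20 s after thallium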
KCC2 secondary2 = KCC2 modulators without ouabain present, confirmation, cell-based, HEK293 KCC2, thallium flux, FluoZin2, secondary assay 2; shares compounds with KCC2 mod; thallium flux FluoZin2 fluorescence; actives lie on both sides; F/F0 rise rate, 10–20 s post-thallium; normalized thallium flux at 10 µM; actives 23% (n = 3,700);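 active = thallium flux slope more than 3 SD above or below the plate's solvent-only control mean, mostly below; inconclusive = the two repeat wells disagreed; inactive = no significant shift from solvent-only controls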
HEK counter1 = thallium flux modulation in parental HEK cells, confirmation, counter-screen for KCC2 modulator project, cell-based, counterscreen 1 | actives 46% (n = 3,700) | shares compounds with KCC2 mod | HEK293 parental cells, thallium flux FluoZin2, ouabain; baseline-ratio fluorescence slope, 10–20 s after thallium | thallium flux rate (normalised fluorescence) at 10 µM;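 active = thallium flux rate significantly above the same plate's solvent-only control wells, beyond their mean plus 3 SD; inconclusive = the two replicate wells gave conflicting results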
KCC2 retest ouab = KCC2 inhibitors and activators, ouabain retest, confirmation, HEK-KCC2 cells. actives 48% (n = 3,700). AID 1717, 2009. shares compounds with KCC2 mod. raw Tl+ flux slope (below DMSO = inhibition, above = activation) at 10 µM. HEK293-KCC2, thallium flux FluoZin2 fluorescence; bidirectional: low = inhibitor, high = activator;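 active = thallium flux slope beyond 3 SD from same-plate DMSO control mean in most replicates, usually higher, sometimes lower; inconclusive = repeat tests gave conflicting results; inactive = no significant difference from controls in most replicates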;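 also: slope of initial-normalized fluorescence between seconds 10 and 20 after thallium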
HEK293 Tl flux2 = native HEK Tl+ uptake effects, second counter-screen – HEK cells, counterscreen 2, counter-screen for KCC2 modulator project, confirmation. HEK293 parental, thallium flux FluoZin-2 fluorescence slope. shares compounds with KCC2 mod. actives 33% (n = 3,700). AID 1718, 2009. thallium flux slope at 10 µM;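 active = thallium flux slope above the same plate's solvent-control mean plus 3 SD in both duplicate wells; inconclusive = duplicate wells that disagreed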;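 also: run without ouabain in cells lacking the KCC2 cotransporter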
Each line names hits and unclear results; the compound was inactive in the other large screens (follow-up assays come after a bar, where shown). Most compounds without a hit are left out; they make up all but 12% or so of the library.

CCOC(=O)c1ccc(NC(=O)C(=O)NCc2ccccn2)cc1	none (no result: INS promoter inh)
COc1ccc(N(C(=O)c2cnccn2)C(C(=O)NC2CCCCC2)c2ccc(Cl)cc2)cc1 (stereo not given)	none (no result: WT yeast gro inh, Insulin prom up)
CC(/C=N/n1cnnc1)=C\c1ccco1	none (no result: ROMK primary)
Cc1onc(-c2c(F)cccc2Cl)c1C(=O)NCc1ccccn1	KCC2 mod -4.92 (no result: ROMK primary, INS promoter inh) | KCC2 secondary inconclusive | KCC2 bumet counter inconclusive | KCC2 secondary2 inconclusive | HEK counter1 inactive | KCC2 retest ouab inactive | HEK293 Tl flux2 inactive
Cc1csc(NC(=O)CSc2ccc(-c3ccccc3)nn2)n1	KCC2 mod -5.64 | KCC2 secondary inactive | KCC2 bumet counter inactive | KCC2 secondary2 0.019 | HEK counter1 inactive | KCC2 retest ouab inactive | HEK293 Tl flux2 inactive
COC(=O)C1=C(C(=O)OC)C(c2cc(Cl)ccc2O)c2sc(=O)[nH]c2S1 (stereo not given)	KCC2 mod -4.4 (no result: ROMK primary) | KCC2 secondary inactive | KCC2 bumet counter inactive | KCC2 secondary2 inconclusive | HEK counter1 inconclusive | KCC2 retest ouab 0.014 | HEK293 Tl flux2 inconclusive
CCOc1ccc(NC(=O)C2CCCN2C(=O)OCc2ccccc2)cc1 (stereo not given)	none (no result: ROMK primary, KCC2 mod, INS promoter inh)
COc1ccccc1OCC#CCn1ccnc1	none (no result: WT yeast gro inh, INS promoter inh)
O=C(Nc1nc2c(s1)CN(Cc1ccccc1)CC2)C1CCCC1	KCC2 mod -3 (no result: INS promoter inh, Insulin prom up) | KCC2 secondary inactive | KCC2 bumet counter inactive | KCC2 secondary2 inactive | HEK counter1 inactive | KCC2 retest ouab inconclusive | HEK293 Tl flux2 inactive
Cn1c(SCC(=O)Nc2nc3c(s2)CCCC3)nnc1-c1ccccc1	KCC2 mod -4.83 (no result: ROMK primary) | KCC2 secondary inactive | KCC2 bumet counter inactive | KCC2 secondary2 0.0231 | HEK counter1 inactive | KCC2 retest ouab 0.0176 | HEK293 Tl flux2 inactive
COc1ccc(N2C(=O)CC(Sc3nnnn3-c3ccc(F)cc3)C2=O)cc1 (stereo not given)	none (no result: INS promoter inh)
Cc1ccnc(NC(=S)NC(=O)c2cncc(Br)c2)c1	KCC2 mod 8.47 | KCC2 secondary inactive | KCC2 bumet counter 0.0186 | KCC2 secondary2 inactive | HEK counter1 0.0152 | KCC2 retest ouab inconclusive | HEK293 Tl flux2 0.014
Cc1onc(-c2ccccc2Cl)c1C(=O)NC(=S)Nc1ccccc1F	WT yeast gro inh 70.5, KCC2 mod 54.4 (no result: INS promoter inh) | KCC2 secondary 0.0146 | KCC2 bumet counter 0.0985 | KCC2 secondary2 inactive | HEK counter1 0.044 | KCC2 retest ouab 0.0407 | HEK293 Tl flux2 0.0135
O=C(Nc1nnc(-c2ccc(Cl)s2)o1)C1CCCCC1	KCC2 mod 5.22 (no result: ROMK primary, INS promoter inh, Insulin prom up) | KCC2 secondary 0.0134 | KCC2 bumet counter 0.0275 | KCC2 secondary2 inactive | HEK counter1 0.0186 | KCC2 retest ouab 0.0319 | HEK293 Tl flux2 0.0121
Cc1onc(-c2ccccc2Cl)c1C(=O)NCCN1Cc2ccccc2C1=O	none (no result: KCC2 mod, INS promoter inh) | KCC2 secondary inactive | KCC2 bumet counter inactive | KCC2 secondary2 inactive | HEK counter1 inactive | KCC2 retest ouab inactive | HEK293 Tl flux2 inactive
O=C(NCc1ccco1)C1CCCCC1	none (no result: INS promoter inh)
COc1ccc2oc(=O)c(-c3csc(Nc4ccc(O)cc4)n3)cc2c1	none (no result: Insulin prom up)
COc1ccccc1NC(=S)NC(=O)c1c(-c2ccccc2Cl)noc1C	WT yeast gro inh 69.5, KCC2 mod 3.75 (no result: INS promoter inh) | KCC2 secondary inactive | KCC2 bumet counter 0.0279 | KCC2 secondary2 inactive | HEK counter1 inconclusive | KCC2 retest ouab 0.0296 | HEK293 Tl flux2 inconclusive
Cc1ccc2c(c1)/C(=C/c1ccco1)C(=O)N2	none
Cc1ccc(-c2n[nH]c(=S)n2/N=C/C=C\c2ccccc2[N+](=O)[O-])cc1	KCC2 mod 7.65 (no result: ROMK primary, WT yeast gro inh) | KCC2 secondary inactive | KCC2 bumet counter 0.00915 | KCC2 secondary2 inactive | HEK counter1 0.0108 | KCC2 retest ouab inconclusive | HEK293 Tl flux2 0.0142
Cc1nc(C(=O)NNC(=O)c2ccccc2Cl)c(C(F)(F)F)o1	KCC2 mod 5.64 (no result: Lmaj promast, ROMK primary, WT yeast gro inh, INS promoter inh) | KCC2 secondary inactive | KCC2 bumet counter 0.00702 | KCC2 secondary2 inactive | HEK counter1 0.0095 | KCC2 retest ouab inconclusive | HEK293 Tl flux2 inconclusive
N#CC1=C(N)NC(SCc2ccc(F)cc2)=C(C#N)C12CCCCC2	Lmaj promast 99 | KCC2 secondary inactive | KCC2 bumet counter inactive | KCC2 secondary2 0.024 | HEK counter1 inconclusive | KCC2 retest ouab inconclusive | HEK293 Tl flux2 inactive
Cc1cc2cc(CNC(=O)c3ccc(S(=O)(=O)N4CCOCC4)cc3)ccc2n1C	none (no result: ROMK primary, INS promoter inh)
Cc1[nH]n(C(N)=S)c(=O)c1N=Nc1ccc2ccccc2c1	WT yeast gro inh 66, KCC2 mod 32 (no result: INS promoter inh) | KCC2 secondary inactive | KCC2 bumet counter 0.088 | KCC2 secondary2 inconclusive | HEK counter1 0.027 | KCC2 retest ouab 0.036 | HEK293 Tl flux2 0.019
C/C(=N\NC(=O)c1c(Cl)c(C)nn1C)c1ccc(NC(=O)COc2ccc(Cl)cc2C)cc1	none (no result: ROMK primary, INS promoter inh)
S=c1nc[nH]c2c1sc1nc(N3CCOCC3)c3c(c12)CCCC3	KCC2 mod 67 (no result: INS promoter inh, Insulin prom up) | KCC2 secondary 0.0094 | KCC2 bumet counter 0.089 | KCC2 secondary2 0.069 | HEK counter1 0.082 | KCC2 retest ouab 0.074 | HEK293 Tl flux2 0.062
CC1=NNC(=O)C1CCC(=O)N/N=C(\C)c1ccccc1 (stereo not given)	none (no result: INS promoter inh)
